# Inconclusive results are not listed. Activity calls are given as the source filed them. How the source made its calls, unless noted: active means hit-call score of the fitted dose curve at least 0.9, where 1 is the maximum; inactive means score below 0.9.
# Tests used:
# [1] = BSK_4H_Eotaxin3: BioMAP Diversity Plus: 4H Assay for Eotaxin 3 Biomarker Activity (AID 2283000); details: primary human endothelial cells (HUVEC); actives raise or lower the signal;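 on outcome: CCL26 protein level quantified by ELISA in parallel with SRB cytotoxicity check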
# How it was run: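 Chemicals were added to human umbilical vein endothelium cultures, and Eotaxin-3 was quantified by ELISA at 24 h. Values were derived by bidirectional fitting with DMSO serving as negative control and activity baseline.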
# [2] = molecular target: human Peroxisome Proliferator-activated Receptor alpha (PPARa), PPARA (gene 5465) (UniProt Q07869); test: ATG_PPARa_TRANS: Attagene TRANS-FACTORIAL HepG2 Assay for human Peroxisome Proliferator-activated Receptor alpha (PPARa) (AID 2283001; active means hit-call score of the fitted dose curve at least 0.9, where 1 is the maximum;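 on AC50: potency for gain of reporter signal over DMSO so agonist or activator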)
# human Peroxisome Proliferator-activated Receptor alpha (PPARa), PPARA (gene 5465), sequence (Q07869 whole entry, looked up, the tested form may be a part): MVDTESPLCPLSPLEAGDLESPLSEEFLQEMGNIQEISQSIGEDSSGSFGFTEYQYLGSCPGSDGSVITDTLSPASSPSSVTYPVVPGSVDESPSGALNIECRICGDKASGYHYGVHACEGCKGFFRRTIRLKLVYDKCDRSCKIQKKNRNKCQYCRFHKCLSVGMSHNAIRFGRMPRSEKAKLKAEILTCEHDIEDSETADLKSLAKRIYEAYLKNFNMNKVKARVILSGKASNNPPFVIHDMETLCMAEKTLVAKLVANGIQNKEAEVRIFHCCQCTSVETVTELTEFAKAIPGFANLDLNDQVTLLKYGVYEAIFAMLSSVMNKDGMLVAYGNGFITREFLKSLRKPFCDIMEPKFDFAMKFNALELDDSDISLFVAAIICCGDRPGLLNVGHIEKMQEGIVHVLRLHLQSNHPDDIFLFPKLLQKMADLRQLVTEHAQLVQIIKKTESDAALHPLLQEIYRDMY
# How it was run: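 Reporter transcripts quantified by RT-PCR plus capillary electrophoresis after 24 h treatment, fitted upward relative to DMSO. Cells: human HepG2 transiently carrying multiple GAL4-UAS reporter units driven by NR-Gal4 chimeras.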
# [3] = molecular target: human Peroxisome Proliferator-activated Receptor delta (PPARd), PPARD (gene 5467) (UniProt Q03181); test: ATG_PPARd_TRANS: Attagene TRANS-FACTORIAL HepG2 Assay for human Peroxisome Proliferator-activated Receptor delta (PPARd) (AID 2283002; active means hit-call score of the fitted dose curve at least 0.9, where 1 is the maximum)
# human Peroxisome Proliferator-activated Receptor delta (PPARd), PPARD (gene 5467), sequence (Q03181 whole entry, looked up, the tested form may be a part): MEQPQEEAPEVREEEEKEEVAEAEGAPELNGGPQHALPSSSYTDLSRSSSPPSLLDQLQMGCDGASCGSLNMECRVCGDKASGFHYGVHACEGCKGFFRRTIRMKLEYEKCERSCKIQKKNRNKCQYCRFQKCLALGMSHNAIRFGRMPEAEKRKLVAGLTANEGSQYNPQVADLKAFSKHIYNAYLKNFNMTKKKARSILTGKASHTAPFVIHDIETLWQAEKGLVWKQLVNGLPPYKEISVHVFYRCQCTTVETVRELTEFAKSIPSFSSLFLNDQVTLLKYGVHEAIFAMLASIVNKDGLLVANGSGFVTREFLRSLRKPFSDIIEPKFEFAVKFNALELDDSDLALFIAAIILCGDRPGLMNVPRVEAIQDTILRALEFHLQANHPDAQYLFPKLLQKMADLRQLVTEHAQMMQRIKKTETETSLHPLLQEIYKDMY
# How it was run: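 Transient HepG2 transfection (multiple GAL4-UAS RTUs, chimeric receptor-Gal4); 24 h dosing; total RNA → oligo(dT) RT → PCR → 6-FAM primer extension → HpaI cut → CE. Positive direction vs DMSO.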
# [4] = read-out: Intercellular Adhesion Molecule 1 (ICAM1), ICAM1 (gene 3383); test: BSK_3C_ICAM1: BioMAP Diversity Plus: 3C Assay for Intercellular Adhesion Molecule 1 (ICAM1) Biomarker Activity (AID 2283003); details: primary human endothelial cells (HUVEC); actives raise or lower the signal
# How it was run: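 Chemicals are dosed onto primary human umbilical vein endothelium (3C system). After 24 h, ICAM-1 is measured by ELISA, and responses are fitted bidirectionally relative to DMSO.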
# [5] = BSK_3C_Proliferation: Cell Proliferation Assessment in the BioMAP Diversity Plus: 3C Assay (AID 2283006); details: primary human endothelial cells (HUVEC);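 on AC50: potency may reflect either rise or fall in cell number versus DMSO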
# How it was run: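 Cells (human umbilical vein endothelial, sub-confluent) receive test chemical; after 48 h they are fixed in 10% trichloroacetic acid, stained with 0.1% SRB and read at 560 nm. Activity is referenced to DMSO, fitting increases and decreases.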
# [6] = molecular target: Peroxisome proliferator-activated receptor gamma (Homo sapiens) (UniProt P37231); test: ATG_PPARg_TRANS: Attagene TRANS-FACTORIAL HepG2 Assay for human Peroxisome Proliferator-activated Receptor-gamma (PPARg) (AID 2283007; active means hit-call score of the fitted dose curve at least 0.9, where 1 is the maximum)
# Peroxisome proliferator-activated receptor gamma (Homo sapiens), sequence (P37231 whole entry, looked up): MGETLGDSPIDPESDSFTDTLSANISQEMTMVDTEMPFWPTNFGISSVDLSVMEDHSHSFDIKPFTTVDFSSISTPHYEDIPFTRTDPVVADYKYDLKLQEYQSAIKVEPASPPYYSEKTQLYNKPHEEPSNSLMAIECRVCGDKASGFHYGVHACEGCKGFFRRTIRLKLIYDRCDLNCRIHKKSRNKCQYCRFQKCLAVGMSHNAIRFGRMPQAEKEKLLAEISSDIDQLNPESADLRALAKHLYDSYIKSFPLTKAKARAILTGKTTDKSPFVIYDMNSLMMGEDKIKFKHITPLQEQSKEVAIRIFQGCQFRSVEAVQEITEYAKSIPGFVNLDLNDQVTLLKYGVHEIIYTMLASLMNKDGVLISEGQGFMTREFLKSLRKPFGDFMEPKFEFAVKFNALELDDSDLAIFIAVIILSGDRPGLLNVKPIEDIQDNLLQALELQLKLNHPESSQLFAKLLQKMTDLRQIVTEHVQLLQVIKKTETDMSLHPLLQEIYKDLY
# How it was run: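 Human hepatoma HepG2, transient MRTU transfection, 24 h treatment. mRNA reporter signal by RT-PCR plus capillary electrophoresis, fluorescence detection; fitted for increase over DMSO negative control.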
# [7] = molecular target: Nuclear receptor subfamily 1 group I member 2 (Homo sapiens) (UniProt O75469); test: ATG_PXR_TRANS: Attagene TRANS-FACTORIAL HepG2 Assay for human Pregnane X Receptor (PXR) (AID 2283008; active means hit-call score of the fitted dose curve at least 0.9, where 1 is the maximum)
# Nuclear receptor subfamily 1 group I member 2 (Homo sapiens), sequence (O75469 whole entry, looked up, the tested form may be a part): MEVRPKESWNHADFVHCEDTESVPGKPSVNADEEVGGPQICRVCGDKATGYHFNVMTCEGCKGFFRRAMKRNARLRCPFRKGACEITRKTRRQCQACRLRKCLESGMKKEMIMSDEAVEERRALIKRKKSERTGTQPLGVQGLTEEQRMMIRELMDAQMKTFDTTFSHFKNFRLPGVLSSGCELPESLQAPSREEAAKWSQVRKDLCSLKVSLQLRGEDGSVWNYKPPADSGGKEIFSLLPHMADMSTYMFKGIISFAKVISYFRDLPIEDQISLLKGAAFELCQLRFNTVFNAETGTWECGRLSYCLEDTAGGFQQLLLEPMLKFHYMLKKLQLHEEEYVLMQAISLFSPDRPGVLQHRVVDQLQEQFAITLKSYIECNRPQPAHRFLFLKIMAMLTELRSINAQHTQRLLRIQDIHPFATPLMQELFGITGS
# How it was run: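 Trans-factorial format: exogenous NR-Gal4 fusion activity, not endogenous factor, in transfected human HepG2 liver cells. After 24 h dosing, RNA isolated, reverse-transcribed, amplified and resolved by capillary electrophoresis; induction scored versus DMSO.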
# [8] = molecular target: human Retinoic Acid Receptor gamma (RARg), RARG (gene 5916) (UniProt P13631); test: ATG_RARg_TRANS: Attagene TRANS-FACTORIAL HepG2 Assay for human Retinoic Acid Receptor gamma (RARg) (AID 2283009; active means hit-call score of the fitted dose curve at least 0.9, where 1 is the maximum)
# human Retinoic Acid Receptor gamma (RARg), RARG (gene 5916), sequence (P13631 whole entry, looked up, the tested form may be a part): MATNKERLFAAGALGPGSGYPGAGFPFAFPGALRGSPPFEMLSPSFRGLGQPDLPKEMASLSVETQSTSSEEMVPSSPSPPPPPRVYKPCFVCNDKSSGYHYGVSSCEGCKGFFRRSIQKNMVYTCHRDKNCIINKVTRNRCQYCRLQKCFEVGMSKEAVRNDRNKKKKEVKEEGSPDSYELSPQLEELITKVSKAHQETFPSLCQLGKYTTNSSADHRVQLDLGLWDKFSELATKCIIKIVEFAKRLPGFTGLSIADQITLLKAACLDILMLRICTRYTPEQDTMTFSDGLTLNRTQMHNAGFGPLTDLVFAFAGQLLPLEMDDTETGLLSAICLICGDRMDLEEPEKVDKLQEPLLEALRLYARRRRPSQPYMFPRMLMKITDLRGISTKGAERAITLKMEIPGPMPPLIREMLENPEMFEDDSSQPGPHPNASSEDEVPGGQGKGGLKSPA
# How it was run: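 TRANS format measured activity of exogenous NR-GAL4 fusion (RARg) in transfected HepG2 liver cells after 24 h dosing. Induced reporter RNA was detected by RT-PCR/capillary electrophoresis fluorescence, analysed in the positive direction against DMSO.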
# [9] = molecular target: human RAR-related Orphan Receptor beta (RORb), RORB (gene 6096) (UniProt Q92753); test: ATG_RORb_TRANS: Attagene TRANS-FACTORIAL HepG2 Assay for human RAR-related Orphan Receptor beta (RORb) (AID 2283010; active means hit-call score of the fitted dose curve at least 0.9, where 1 is the maximum)
# How it was run: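 Transfect HepG2 with multiple GAL4-UAS reporter transcription units; dose chemicals for 24 h; isolate RNA, reverse-transcribe and PCR-amplify reporter sequences; label, digest and resolve fragments by capillary electrophoresis; fit increases relative to DMSO.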
# [10] = molecular target: human RAR-related Orphan Receptor gamma (RORg), RORC (gene 6097) (UniProt P51449); test: ATG_RORg_TRANS: Attagene TRANS-FACTORIAL HepG2 Assay for human RAR-related Orphan Receptor gamma (RORg) (AID 2283011; active means hit-call score of the fitted dose curve at least 0.9, where 1 is the maximum)
# human RAR-related Orphan Receptor gamma (RORg), RORC (gene 6097), sequence (P51449 whole entry, looked up, the tested form may be a part): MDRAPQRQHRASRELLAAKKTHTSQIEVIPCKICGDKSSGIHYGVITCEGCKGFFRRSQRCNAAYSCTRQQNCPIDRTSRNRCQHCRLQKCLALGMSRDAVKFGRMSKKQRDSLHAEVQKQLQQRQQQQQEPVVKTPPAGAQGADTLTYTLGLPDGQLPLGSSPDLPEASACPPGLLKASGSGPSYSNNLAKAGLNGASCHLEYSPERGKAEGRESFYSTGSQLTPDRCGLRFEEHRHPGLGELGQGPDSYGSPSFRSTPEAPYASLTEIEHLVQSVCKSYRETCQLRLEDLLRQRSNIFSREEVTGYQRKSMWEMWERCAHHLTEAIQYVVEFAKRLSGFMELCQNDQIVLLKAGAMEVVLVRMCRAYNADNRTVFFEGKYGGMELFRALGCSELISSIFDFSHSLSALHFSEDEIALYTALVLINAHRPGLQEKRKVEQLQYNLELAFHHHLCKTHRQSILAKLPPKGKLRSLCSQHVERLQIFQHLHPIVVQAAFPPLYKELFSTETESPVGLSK
# How it was run: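 First, HepG2 liver cells were transfected with GAL4-UAS-driven reporter constructs and the RORg-Gal4 fusion. Next, they were treated with chemical for 24 h. Finally, reporter mRNA was quantified by RT-PCR and capillary electrophoresis, with upward activity fitted against DMSO.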
# [11] = molecular target: Retinoic acid receptor RXR-alpha (Homo sapiens) (UniProt P19793); test: ATG_RXRa_TRANS: Attagene TRANS-FACTORIAL HepG2 Assay for human Retinoid X Receptor alpha (RXRa) (AID 2283012; active means hit-call score of the fitted dose curve at least 0.9, where 1 is the maximum)
# Retinoic acid receptor RXR-alpha (Homo sapiens), sequence (P19793 whole entry, looked up, the tested form may be a part): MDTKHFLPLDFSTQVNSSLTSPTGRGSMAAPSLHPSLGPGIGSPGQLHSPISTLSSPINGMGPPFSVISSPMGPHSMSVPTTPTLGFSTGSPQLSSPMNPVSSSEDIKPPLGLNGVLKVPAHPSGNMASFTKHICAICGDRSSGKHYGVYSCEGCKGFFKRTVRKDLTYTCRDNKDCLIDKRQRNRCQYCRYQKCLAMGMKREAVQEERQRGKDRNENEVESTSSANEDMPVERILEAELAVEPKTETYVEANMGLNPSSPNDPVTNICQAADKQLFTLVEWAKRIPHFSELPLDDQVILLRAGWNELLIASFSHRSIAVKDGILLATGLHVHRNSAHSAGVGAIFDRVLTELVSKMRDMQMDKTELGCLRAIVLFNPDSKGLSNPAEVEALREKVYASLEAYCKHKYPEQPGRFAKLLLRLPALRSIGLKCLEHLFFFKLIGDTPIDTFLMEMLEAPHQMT
# How it was run: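 Measures exogenous chimeric NR-GAL4 activity in transfected HepG2 liver cells after 24 h of dosing. Induced reporter mRNA was detected by RT-PCR with capillary electrophoresis, and gain of signal was analysed against DMSO.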
# [12] = molecular target: human Thyroid Receptor alpha (THRa1), THRA (gene 7067) (UniProt P10827); test: ATG_THRa1_TRANS: Attagene TRANS-FACTORIAL HepG2 Assay for human Thyroid Receptor alpha (THRa1) (AID 2283014; active means hit-call score of the fitted dose curve at least 0.9, where 1 is the maximum)
# human Thyroid Receptor alpha (THRa1), THRA (gene 7067), sequence (P10827 whole entry, looked up, the tested form may be a part): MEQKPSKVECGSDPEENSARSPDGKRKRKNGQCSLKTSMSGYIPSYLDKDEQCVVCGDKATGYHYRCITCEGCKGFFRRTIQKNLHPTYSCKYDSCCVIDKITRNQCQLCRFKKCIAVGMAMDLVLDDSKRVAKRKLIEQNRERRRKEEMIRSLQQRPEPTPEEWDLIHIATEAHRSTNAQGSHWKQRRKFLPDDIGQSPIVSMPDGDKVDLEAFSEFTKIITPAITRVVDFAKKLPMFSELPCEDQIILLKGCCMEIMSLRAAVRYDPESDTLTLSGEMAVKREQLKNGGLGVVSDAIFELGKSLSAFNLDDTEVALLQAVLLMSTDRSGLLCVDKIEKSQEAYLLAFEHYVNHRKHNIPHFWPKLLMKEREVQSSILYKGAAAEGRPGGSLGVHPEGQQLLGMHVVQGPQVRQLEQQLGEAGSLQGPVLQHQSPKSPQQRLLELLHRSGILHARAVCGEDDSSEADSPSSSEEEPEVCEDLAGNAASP
# How it was run: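 Reporter transcript induction, read by capillary electrophoresis of 6-FAM-labelled RT-PCR products, reflects activity of a transfected THRa1-Gal4 fusion in HepG2 liver cells. Cells were dosed for 24 h; activity was fitted in the positive direction against DMSO.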
# [13] = read-out: E-selectin (Homo sapiens) (UniProt P16581); test: BSK_3C_Eselectin: BioMAP Diversity Plus: 3C Assay for Eselectin Biomarker Activity (AID 2283015); details: primary human endothelial cells (HUVEC); actives raise or lower the signal;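 on outcome: cell surface E-selectin protein quantified by ELISA 24 h after dosing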
# How it was run: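 ELISA read-out of E-selectin on endothelial monolayers after 24 h chemical treatment. Human umbilical vein primary cells served as the system, with DMSO defining baseline activity for bidirectional fitting.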
# [14] = read-out: Interleukin-1 alpha (IL1a), IL1A (gene 3552); test: BSK_BE3C_IL1a: BioMAP Diversity Plus: BE3C Assay for Interleukin-1 alpha (IL1a) Biomarker Activity (AID 2283016); details: primary human bronchial epithelial cells; actives raise or lower the signal
# How it was run: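 Signal from IL-1a ELISA, taken 24 h after chemical dosing of human bronchial epithelial cells, is compared with DMSO as baseline using bidirectional curve fitting.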
# [15] = read-out: Monocyte Chemoattractant Protein-1 (MCP1), CCL2 (gene 6347); test: BSK_3C_MCP1: BioMAP Diversity Plus: 3C Assay for Monocyte Chemoattractant Protein-1 (MCP1) Biomarker Activity (AID 2283017); details: primary human endothelial cells (HUVEC); actives raise or lower the signal
# How it was run: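 ELISA read-out of MCP-1 from human umbilical vein endothelial cell cultures harvested 24 h post-dosing. Gain or loss of signal was fitted relative to DMSO.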
# [16] = read-out: Monocyte Chemoattractant Protein-1 (MCP1), CCL2 (gene 6347); test: BSK_4H_MCP1: BioMAP Diversity Plus: 4H Assay for Monocyte Chemoattractant Protein-1 (MCP1) Biomarker Activity (AID 2283018); details: primary human endothelial cells (HUVEC); actives raise or lower the signal
# How it was run: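 Endothelial cells from umbilical vein were treated with test chemical, then after 24 h MCP-1 levels were quantified by ELISA; endpoint values came from bidirectional fitting with DMSO as baseline of activity.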
# [17] = read-out: Human Leukocyte Antigen - DR isotype (HLADR), HLA-DRA (gene 3122); test: BSK_3C_HLADR: BioMAP Diversity Plus: 3C Assay for Human Leukocyte Antigen - DR isotype (HLADR) Biomarker Activity (AID 2283019); details: primary human endothelial cells (HUVEC); actives raise or lower the signal;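 on outcome: ELISA of cell-surface HLA-DR on HUVEC 24 h after dosing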
# How it was run: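 ELISA readout of surface HLA-DR on human umbilical vein endothelium, taken 24 h after chemical treatment. Gain- and loss-of-signal were both fitted relative to DMSO.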
# [18] = molecular target: human Retinoic Acid Receptor beta (RARb), RARB (gene 5915) (UniProt P10826); test: ATG_RARb_TRANS: Attagene TRANS-FACTORIAL HepG2 Assay for human Retinoic Acid Receptor beta (AID 2283004; active means hit-call score of the fitted dose curve at least 0.9, where 1 is the maximum)
# How it was run: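 Transient transfection of HepG2 with multiple reporter units → chemical dosing, 24 h → total RNA isolation → RT with oligo(dT) → reporter-specific PCR, 6-FAM primer extension, HpaI digest → capillary electrophoresis. Positive direction vs DMSO control.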
# [19] = molecular target: Retinoic acid receptor alpha (Homo sapiens) (UniProt P10276); test: ATG_RARa_TRANS: Attagene TRANS-FACTORIAL HepG2 Assay for human Retinoic Acid Receptor alpha (RARa) (AID 2283005; active means hit-call score of the fitted dose curve at least 0.9, where 1 is the maximum)
# Retinoic acid receptor alpha (Homo sapiens), sequence (P10276 whole entry, looked up, the tested form may be a part): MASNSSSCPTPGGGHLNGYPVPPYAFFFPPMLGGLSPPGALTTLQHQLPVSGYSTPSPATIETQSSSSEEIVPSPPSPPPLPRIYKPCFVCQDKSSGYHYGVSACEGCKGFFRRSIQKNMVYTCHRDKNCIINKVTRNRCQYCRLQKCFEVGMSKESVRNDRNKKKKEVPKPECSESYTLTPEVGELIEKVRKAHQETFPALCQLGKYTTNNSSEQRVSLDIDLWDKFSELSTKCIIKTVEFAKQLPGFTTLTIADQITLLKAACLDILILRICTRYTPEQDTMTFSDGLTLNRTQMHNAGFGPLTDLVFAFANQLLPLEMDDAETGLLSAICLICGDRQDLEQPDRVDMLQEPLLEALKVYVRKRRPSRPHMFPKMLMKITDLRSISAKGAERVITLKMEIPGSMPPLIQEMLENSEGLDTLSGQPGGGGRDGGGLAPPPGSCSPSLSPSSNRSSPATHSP
# How it was run: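 Reporter transcripts, measured by RT-PCR with fluorescent labeling and capillary electrophoresis after 24 h dosing, reflect activity of an exogenous human RARa–GAL4 fusion in transiently transfected HepG2. Fitted for increase relative to DMSO.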
# [20] = molecular target: human Retinoid X Receptor beta (RXRb), RXRB (gene 6257) (UniProt P28702); test: ATG_RXRb_TRANS: Attagene TRANS-FACTORIAL HepG2 Assay for human Retinoid X Receptor beta (RXRb) (AID 2283013; active means hit-call score of the fitted dose curve at least 0.9, where 1 is the maximum)
# How it was run: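 Chimeric receptor-Gal4 activity was assessed in transiently transfected human HepG2 cells after 24 h exposure. Transcripts from GAL4-UAS reporters were quantified by fluorescent RT-PCR and capillary electrophoresis, with DMSO as negative control and baseline.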
# E-selectin (Homo sapiens), sequence (P16581 whole entry, looked up): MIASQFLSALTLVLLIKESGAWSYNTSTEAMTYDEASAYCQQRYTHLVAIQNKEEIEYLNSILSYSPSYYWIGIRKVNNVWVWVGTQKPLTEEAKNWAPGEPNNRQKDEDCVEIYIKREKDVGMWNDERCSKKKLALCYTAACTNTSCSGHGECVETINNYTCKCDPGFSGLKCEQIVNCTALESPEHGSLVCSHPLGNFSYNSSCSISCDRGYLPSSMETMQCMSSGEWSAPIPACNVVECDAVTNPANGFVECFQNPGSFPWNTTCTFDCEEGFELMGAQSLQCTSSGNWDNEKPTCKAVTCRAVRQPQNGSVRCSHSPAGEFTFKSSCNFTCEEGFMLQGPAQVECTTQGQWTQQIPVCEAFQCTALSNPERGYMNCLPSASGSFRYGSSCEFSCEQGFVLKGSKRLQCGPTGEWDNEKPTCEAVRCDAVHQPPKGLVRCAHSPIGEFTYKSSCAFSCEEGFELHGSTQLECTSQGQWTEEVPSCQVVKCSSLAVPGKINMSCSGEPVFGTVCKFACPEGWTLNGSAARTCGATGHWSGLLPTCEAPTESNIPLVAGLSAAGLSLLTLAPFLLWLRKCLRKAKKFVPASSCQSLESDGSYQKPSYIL
compound,measurement,setting,value
O=C(Cl)C(F)(F)C(F)(F)C(F)(F)C(F)(F)C(F)(F)C(F)(F)C(F)(F)F,outcome,[1],inactive
same,AC50,[2],10.8 µM (active)
same,outcome,[3],inactive
same,outcome,[4],inactive
same,outcome,[5],inactive
same,AC50,[6],55.1 µM (active)
same,outcome,[7],inactive
same,outcome,[8],inactive
same,outcome,[9],inactive
same,outcome,[10],inactive
same,outcome,[11],inactive
same,outcome,[12],inactive
same,outcome,[13],inactive
same,outcome,[14],inactive
same,outcome,[15],inactive
same,outcome,[16],inactive
same,outcome,[17],inactive
O=C(Cl)C(F)(F)C(F)(F)C(F)(F)C(F)(F)C(F)(F)C(F)(F)F,outcome,[1],inactive
same,AC50,[2],10.9 µM (active)
same,outcome,[4],inactive
same,outcome,[18],inactive
same,outcome,[19],inactive
same,outcome,[5],inactive
same,AC50,[6],71.1 µM (active)
same,outcome,[7],inactive
same,outcome,[8],inactive
same,outcome,[11],inactive
same,outcome,[20],inactive
same,outcome,[13],inactive
same,outcome,[14],inactive
same,outcome,[15],inactive
same,outcome,[16],inactive
same,outcome,[17],inactive
CC(C)CCCC(C)CCO (configuration not stated),AC50,[1],36.5 µM (active)
same,outcome,[2],inactive
same,outcome,[3],inactive
same,AC50,[4],35.5 µM (active)
same,AC50,[5],30.4 µM (active)
same,outcome,[6],inactive
same,outcome,[7],inactive
same,outcome,[10],inactive
same,outcome,[11],inactive
same,AC50,[13],36.8 µM (active)
same,AC50,[14],30.6 µM (active)
same,AC50,[15],30.2 µM (active)
same,AC50,[16],35.3 µM (active)
same,AC50,[17],29.9 µM (active)

# — PubChem BioAssay (EPA / NIEHS)
